# GDH-TPI counter-1: inhibits GDH-TPI coupling enzymes, artifact for Mtb FBA screen; 1.2% of 360,000 active; inhibition, % at 4.8 µM; GDH-TPI coupled enzyme counterscreen, NADH absorbance; AID 588335; in the data active means inhibition above about 30%;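 further: 0% = DMSO wells and 100% = wells lacking the enzyme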
# SARS 3CLpro inh: SARS-CoV 3CLpro protease inhibition. AID 1706. recombinant SARS-CoV 3CLpro, quenched FRET peptide cleavage. inhibition, % at 6 µM. 0.14% of 290,000 active; in the data active means inhibition above about 12%
# FBA Mtb inh: inhibits M. tuberculosis FBA enzyme | inhibition, % at 1 µM | purified M. tuberculosis FBA, fluorescence read-out | 2.3% of 360,000 active;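 further: 0% = vehicle and 100% = reference inhibitor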
# Target sequence (P9WQA3 whole entry, looked up): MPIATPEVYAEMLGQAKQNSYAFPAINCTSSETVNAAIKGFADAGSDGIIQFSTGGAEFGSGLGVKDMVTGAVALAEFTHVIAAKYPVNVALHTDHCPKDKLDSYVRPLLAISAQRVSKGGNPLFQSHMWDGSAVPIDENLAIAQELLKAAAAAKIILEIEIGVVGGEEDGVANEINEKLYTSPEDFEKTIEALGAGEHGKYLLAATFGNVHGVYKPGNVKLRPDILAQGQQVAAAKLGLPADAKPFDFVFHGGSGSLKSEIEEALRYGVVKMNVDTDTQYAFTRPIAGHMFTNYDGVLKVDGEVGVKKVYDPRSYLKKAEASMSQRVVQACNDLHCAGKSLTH
# PrPC surface inh: reduces human prion protein on the cell surface. cell surface PrPC, TR-FRET read-out. 0.43% of 370,000 active. P04156. inhibition, % at 13.8 µM. AID 720596; in the data active means inhibition above about 24%; further: 0% = median of the test wells and 100% = reference compound wells
# BH1578 lux ind: induces V. cholerae light production without autoinducers; V. cholerae BH1578 lux reporter, luminescence, 6 h; activation, % at 18.7 µM; 0.16% of 350,000 active; AID 588436; in the data active means activation mostly above about 9.7%, no sharp cut-off
# Mtb FBA inh conf: Mtb FBA inhibition, confirmed; shares compounds with FBA Mtb inh; purified M. tuberculosis FBA, fluorescence read-out; inhibition, % at 1 µM; 78% of 5,600 active;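 further: 0% = vehicle wells and 100% = reference inhibitor wells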
# GDH-TPI counter-2: inhibits GDH-TPI coupling enzymes, flagging Mtb FBA hits; shares compounds with FBA Mtb inh; 81% of 5,600 active; inhibition, % at 1 µM; GDH-TPI coupled enzyme counterscreen, fluorescence; in the data active means inhibition above about 10%
# Active calls of the source: *; i = inactive; x = no result given; + = active, no number. The list is not random: actives were taken first. Their share in the collection is about 3.9%. Unless noted, no stated cut-off is given here; in the data, active means inhibition above about 27%; inactive means the rest.
SMILES,GDH-TPI counter-1,SARS 3CLpro inh,FBA Mtb inh,PrPC surface inh,BH1578 lux ind,Mtb FBA inh conf,GDH-TPI counter-2
O=C(CC(=O)c1ccccc1)Nc1ccc([N+](=O)[O-])cc1,15,x,-5,0,-1,x,x
CCn1c(SCC(=O)N2CCOCC2)nnc1-c1cccs1,6,2,70*,-2,-7,142*,117*
CCOC(=O)COc1ccc2c(c1)C(=O)CC1(CCN(C(C)=O)CC1)O2,12,1,57*,-1,0,+,+
CCCCc1cc(=O)oc2cc(OCC(=O)Nc3ccccn3)ccc12,-5,4,46*,7,0,68*,58*
O=c1[nH]c2cc3c(cc2cc1CN(Cc1ccc2c(c1)OCO2)Cc1nnnn1CC1CCCO1)OCO3 (stereo unspecified),24,2,40*,0,-4,47*,40*
COc1ccc(OC)c(S(=O)(=O)CC(=O)c2cc3ccccc3oc2=O)c1,x,x,x,3,x,x,x
O=C(Nc1ccc(-c2nc3ccccc3o2)cc1)C1CCCO1 (stereo unspecified),18,-6,34*,4,i,-3,-2
CCN1CCN(CCNC(=O)c2ccc3nc(-c4cccc(C)c4)c(-c4cccc(C)c4)nc3c2)CC1,18,6,30*,-17,0,59*,51*
CCOc1cccc(-c2cc(NCCc3ccccn3)n3nccc3n2)c1,7,x,35*,6,i,87*,71*
COc1ccccc1[C@H]1C(c2ccc(F)cc2)=NN(c2ccccc2)[C@@H]1CO,16,x,44*,4,i,+,+
CSCCC(C(=O)Nc1c(C)cccc1C)N1CCC(Cc2ccccc2)CC1 (stereo unspecified),x,x,2,0,x,x,x
COc1ccc2oc(=O)c(C(=O)NCC3CCCO3)cc2c1 (stereo unspecified),15,1,64*,0,i,79*,59*
COc1cccc(-c2cnc3cccnn23)c1,-3,x,53*,-5,0,97*,69*
O=S(=O)(Nc1nc2ccccc2nc1Nc1ccc2c(c1)OCO2)c1ccc(F)cc1,-8,2,5,7,5,x,x
COCCNc1nc(-c2ccc(Cl)cc2C)c2sccc2n1,18,x,69*,6,-3,-4,-4
Cc1ccc(-n2[nH]c(C)c(C=Nc3ccc4[nH]c(=O)[nH]c4c3)c2=O)cc1,22,-1,-2,-6,0,x,x
CCCCNC(=O)NC1CCN(CC(=O)Nc2ccc3c(c2)OCCO3)CC1,x,x,x,-8,x,x,x
O=c1cc(-c2ccc(F)cc2)oc2ccccc12,9,-6,-1,-2,i,x,x
O=C1c2ccccc2NC(c2ccccc2)N1CCCN1CCOCC1 (stereo unspecified),9,-3,48*,4,i,123*,107*
CC(=O)Nc1ccc(S(=O)(=O)C(C#N)c2nc3ccccc3nc2NCCN2CCOCC2)cc1 (stereo unspecified),13,0,56*,6,0,73*,62*
Cc1ccc(-n2nc(C)c3c(C)c(CCC(=O)Nc4ccc(CN5CCCC5)cc4)c(C)nc32)cc1,14,3,14,-18,-1,x,x
O=C(Nc1c(-c2ccccc2)nc2ncccn12)c1ccccc1,x,x,x,-8,x,x,x
Cc1ccc(-c2cc(C(=O)NCCCN3CCOCC3)c3ccccc3n2)cc1,13,x,50*,-10,-1,7,-5
COc1ccc(/C=N/NC(=O)c2cccc(C(=O)N/N=C/c3ccc(OC)cc3)n2)cc1,14,-13,0,-2,-1,x,x
CC(C)(C)N(Cc1cn(Cc2ccccc2)nn1)S(=O)(=O)c1ccc(F)cc1Br,x,x,x,-1,x,x,x
CCCCN1C(=O)C(=O)N(CC(=O)c2ccc3c(c2)CCCC3)C1=O,-1,x,3,-1,-6,x,x
CCOCCCNC(=S)Nc1ccc2nc(N3CCOCC3)cc(C)c2c1,-3,0,32*,-7,-1,+,+
CN(C)c1ccc(/C=N/N=C(N)N)cc1[N+](=O)[O-],30,-1,80*,-30,-1,198*,132*
CCOc1ccccc1Oc1coc2cc(OC(=O)c3ccco3)ccc2c1=O,19,2,32*,-2,2,29*,21*

# Screening data as filed in PubChem BioAssay.
